Screens as filed in PubChem BioAssay.
GLP1R ag: GLP-1 receptor (human) agonism; HEK293 GLP-1R CRE-luciferase, luminescence, 4-6 h; cells express a hypersensitive GLP-1R form; AID 624172; 380,000 tested, 0.007% active; Potency, µM (top dose mostly 45.6 µM), for the others: at the top dose activation, hits mostly activators; P43220; also: % of control where 0% means no effect
Target sequence (P43220 whole entry, looked up): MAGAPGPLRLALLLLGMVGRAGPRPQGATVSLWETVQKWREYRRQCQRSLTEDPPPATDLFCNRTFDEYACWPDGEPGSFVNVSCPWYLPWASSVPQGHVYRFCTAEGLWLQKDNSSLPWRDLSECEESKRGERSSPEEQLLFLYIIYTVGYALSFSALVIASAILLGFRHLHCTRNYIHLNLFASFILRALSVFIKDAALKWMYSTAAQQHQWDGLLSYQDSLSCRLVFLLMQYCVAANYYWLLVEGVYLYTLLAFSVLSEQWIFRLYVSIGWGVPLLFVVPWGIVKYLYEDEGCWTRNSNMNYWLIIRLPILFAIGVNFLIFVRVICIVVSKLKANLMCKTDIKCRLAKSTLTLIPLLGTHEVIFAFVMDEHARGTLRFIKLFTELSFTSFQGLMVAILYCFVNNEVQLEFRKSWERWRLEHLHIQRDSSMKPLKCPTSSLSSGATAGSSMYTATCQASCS
GLP1R inv ag: acts as inverse agonist at human GLP-1 receptor. P43220. HEK293 GLP-1R CRE-luciferase, luminescence, 24 h; GLP-1R form is constitutively active. Potency, µM (highest dose often 38.3 µM), for the others: at the top dose activity change, negative = inhibition, actives largely listed as inhibitors. 410,000 tested, 1.6% active. AID 624417; also: % is scaled to controls: 0 for no effect and ±100 for the full control effect; nearly all actives have a fitted effect of over 55% in size
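Cells are plated, allowed 12 hours at 37 deg C, then treated with compounds for 24 hr before luciferase detection reagent is added and luminescence is read after 12 min at room temperature. The HEK293 line carries constitutively active GLP-1R with a cAMP-responsive reporter.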
BRCA1 expr up: increases BRCA1 expression; 380,000 tested, 1.1% active; Potency, µM (doses to about 46.1 µM), for the others: top-dose activation, most hits filed as activators; MCF7-BRCA1-FFLuc reporter, luminescence, 48 h; response scale: scaled: vehicle 0%, 10 µM genistein 100%; also: nearly all actives have a fitted effect of over 80% in size
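Activators of BRCA1 expression were detected as increased firefly luciferase luminescence in engineered MCF7 cells after 48 h compound incubation. Signals were scaled to genistein 10 microM as full activation.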
HEK293 tox: cytotoxicity in counter-screen for GLP-1R inverse agonists; AID 624418; Potency, µM (highest dose often 38.3 µM), without a hit: at the top dose activity change, negative = inhibition, hits mostly inhibitors; 410,000 tested, 0.13% active; HEK293 cAMP-luciferase reporter cells, luminescence, 24 h;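 also: loss of luciferase light is scored as toxicity; % is scaled to controls: 0 for no effect and ±100 for the full control effect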
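1536-well qHTS counterscreen of the MLSMR; 200 cells/uL, 12 h pre-incubation, 23 nL cpd, 24 h at 37 deg C 5% CO2, luciferase detection reagent, 12 min RT, luminescence. Inhibition = undesired.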
An asterisk follows results filed as active; ? = inconclusive; · = not tested or not shown; ! = not confirmed by another sample; [ ] = dose if it differs, or a comment. Hits are enriched below; roughly 2.6% of the tested compounds scored in any of these assays. Calls follow the shape of the dose curve; as a rule, active = well fitted curve in the direction sought with a large enough effect; inconclusive = small, poorly fitted or top-dose-only effect, or another doubt; inactive = no such curve, though single readings can be large; an effect the other way counts as inactive or inconclusive. Potency is read from the fitted curve at half-maximal effect.

SMILES	GLP1R ag	GLP1R inv ag	BRCA1 expr up	HEK293 tox
O=C(COC(=O)c1c(F)cccc1Cl)NC1CCCCC1	15%	-11%	11µM*	-5%
COc1ccc(NS(=O)(=O)c2cccc(NC(=O)c3ccc(S(=O)(=O)N4CCCCCC4)cc3)c2)cc1	1%	7.9µM*	-81%	-5%
COc1ccc(CC(=O)NC2CC(=O)N(c3ccc4c(c3)OCCO4)C2)cc1 (stereo not drawn)	0%	-3%	10%	-5%
CCC1=NN(C(=O)COc2ccccc2C)C(O)(c2ccncc2)C1 (stereo not drawn)	4%	-1%	7%	-27%
CCOC(=O)c1cc(-c2ccc(OC)cc2)n(CCC(=O)Nc2ccccc2OC)c1C	·	?	·	2%
Cc1ccc(S(=O)(=O)N(CCc2ccccc2)CC(=O)Nc2cc(C)ccc2C)cc1	·	-2%	·	14%
c1ccc2c(CSc3nnc(-c4ccncc4)o3)cccc2c1	27%	6%	5%	2%
CNc1ccccc1C(C)(C)c1cc(-c2cccc(Br)c2)no1	18%	2.8µM*	-30%	-2%
COc1ccc(/C(N)=N/OC(=O)C2CCCCC2)cc1	4%	-10%	?	9%
Oc1ccc(Cl)cc1-c1cc(-c2ccco2)[nH]n1	-28%	10µM*	-82%	?
COc1ccccc1NC(=O)N(Cc1ccco1)Cc1cc2cccc(C)c2[nH]c1=O	1%	11µM*	-39%	-14%
CCn1c(-c2cc(-c3ccc(OC(C)C)cc3)nc3ccccc23)n[nH]c1=S	12%	0%	7.1µM*	-5%
COc1ccccc1C(=O)Nc1ccc(N2CCN(S(C)(=O)=O)CC2)cc1	3%	0%	11µM*	1%
O=c1[nH][nH]c2c1[C@@H](c1ccc(F)cc1)O[C@H](C1CCCCC1)C2	0%	?	-11%	3%
CCN(CC)C(=O)C1=C(C)N(CCCOC)C(=O)C(CC(=O)NCc2ccco2)C1 (stereo not drawn)	0%	15%	1%	1%
O=C(Nc1ccccc1O)c1ccc(NC(=O)C2CC2)cc1	1%	86%	1.8µM*	-19%
COC(=O)N/N=C/c1cc(Cl)c(OCc2ccccc2F)c(OC)c1	9%	10µM*	-2%	-16%
COc1ccc(N2CCN(C(CNS(=O)(=O)c3c(C)cc(C)cc3C)c3ccco3)CC2)cc1 (stereo not drawn)	·	?	·	0%
CCOC(=O)c1[nH]c2c(c1Cc1ccccc1C)C(=O)CC(c1ccccc1)C2 (stereo not drawn)	·	?	·	-10%
COc1ccc(CCC(=O)NCC23CC4CC(CC(C4)C2)C3)cc1	0%	6.3µM*	-1%	-5%
O=C(C1CC(c2ccccc2O)=NO1)N1CCCCC1 (stereo not drawn)	-2%	-8%	10µM*	3%
CCCn1c2ccc(C)cc2c2nnc(SCCN3CCCCC3)nc21	15%	7.1µM*!	-14%	-13%
O=c1cc(CN(Cc2ccccc2)Cc2ccccc2)c2c(ccc3ccccc32)o1	-6%	?	-15%	8%
CCN(CC(=O)NCc1ccc(Cl)cc1)C(=O)COc1ccc(Cl)cc1Br	-2%	11µM*	-25%	-3%
CC(C)(C)NC(=O)NC(=O)CN1CCN(C(c2ccccc2)c2ccccc2)CC1	-1%	5µM*	-11%	16%
SMILES	GLP1R ag	GLP1R inv ag	BRCA1 expr up	HEK293 tox
CC(Oc1ccc(-c2ccccc2)c(F)c1)c1ccn(S(=O)(=O)c2ccc(F)cc2)n1 (stereo not drawn)	-1%	?	-39%	-20%
CCc1ccccc1NC(=O)CN(C)S(=O)(=O)c1cccc2nsnc12	·	7%	·	0%
Cc1ccc(C)c(N2CCN(C(=O)c3ccc4[nH]c(C)c(C)c4c3)CC2)c1	·	7.9µM*	·	-27%
COc1ccc(/C(N)=N/OC(=O)C2CCCCC2)cc1OC	12%	?	2.8µM*	11%
COc1cc2c(NC3CCN(C(C)C)CC3)nc(N3CCCN(C)CC3)nc2cc1OCCCN(C)C	·	·	-11%	·
Cc1ccc(S(=O)(=O)NCC(=O)N2CCN(c3ccc(F)cc3)CC2)cc1	-10%	-11%	-5%	18%
N/C(=N\C(=S)Nc1ccccc1)c1ccccc1	19%	3%	?	1%
COc1cccc(CNC(=O)CSc2n[nH]c(-c3ccccc3Cl)n2)c1	·	5%	·	-11%
COCCNC(=S)N/N=C(\C)c1ccc(Cl)s1	11%	2.2µM*	-17%	2.8µM*
COc1ccc(C(=O)/C=C(\C)Nc2ccc3c(c2)OCO3)cc1	5%	7%	?	-15%
O=C(NCCc1cccs1)C(c1ccccc1)c1ccccc1	5%	?	-10%	-22%
COCC(C)NC(=O)c1noc2c1CCc1cc(OC)ccc1-2 (stereo not drawn)	3%	0%	?	3%
Cc1cc2c(cc1S(=O)(=O)Nc1cccc(Cl)c1C)OCCN2C	·	10µM*	·	-1%
O=C(NC(NC(=O)c1ccccc1)c1cccc([N+](=O)[O-])c1)c1ccccc1	12%	11%	5%	-3%
Nc1ccc(-c2nnc(-c3ccc(N)cc3)o2)cc1	5%	68%	5.6µM*	-10%
O=C(Nc1ccon1)c1ccc(N2CCCCC2)c([N+](=O)[O-])c1	11%	9%	13µM*	1%
CCOc1ccc(C(C)NC(=S)NC2CCCCC2)cc1 (stereo not drawn)	-5%	?	-13%	11µM*
COC(=O)c1ccc(NC(=O)CN(Cc2ccccc2)S(=O)(=O)c2ccc(C)cc2)cc1	·	10µM*	·	2%
O=C(Nc1cc2ccccc2oc1=O)c1ccccc1	-3%	7.9µM*	-4%	1%
CCOc1cc(/C=N/NS(=O)(=O)c2ccccc2)ccc1OS(=O)(=O)c1ccc(C)cc1	-11%	8.9µM*	-16%	-8%
COc1ccccc1NC(=O)Cn1c(=O)n(Cc2ccco2)c(=O)c2oc3ccccc3c21	·	4%	·	2%
Cc1cccc(NC(=O)C2CCN(S(=O)(=O)c3cccs3)CC2)c1	-13%	-5%	-23%	-14%
CC(=O)Nc1ccc(NC(=O)c2cccc(S(=O)(=O)N3CCCCCC3)c2)cc1	7%	7%	-23%	-9%
O=S(=O)(c1ccc2ccccc2c1)N1CCN(C(=S)Nc2ccc(F)c(Cl)c2)CC1	-4%	4.5µM*	-94%	-22%
CCOC(=O)c1ccc(NC(=S)N2CCN(C)CC2)cc1	2%	-22%	0%	13%
SMILES	GLP1R ag	GLP1R inv ag	BRCA1 expr up	HEK293 tox
COc1ccc(OC)c(NC(=O)Cn2cc(C(=O)c3cccs3)c3ccccc32)c1	·	-29%	·	-9%
CC(Oc1cccc(Cl)c1)C(=O)Nc1ccccc1N1CCCCC1 (stereo not drawn)	6%	?	-52%	0%
Cc1ccc(-c2cnc3n2CCCCC3)cc1	-3%	?	9%	?
CCC(C)(C)n1nnnc1CN(Cc1cccs1)Cc1cc2cc(OC)ccc2[nH]c1=O	-1%	44%	-48%	?
O=C(c1ccccc1)N1CCN(C(=O)c2nn3c(C(F)(F)F)cc(-c4ccccc4)nc3c2Br)CC1	13%	?	-9%	1%
CN(C)CCNc1nc2sc3c(c2c(=O)n1-c1ccccc1)CCCCC3	13%	?	-28%	-8%
CCOc1ccccc1NC(=O)NC1CC2CCCC(C1)N2Cc1nnnn1CCc1ccccc1 (stereo not drawn)	-4%	10µM*	-21%	9%
